Reference: PubChem BioAssay AID1956 (SRMLSC, 2009)
Several values for one entry are separate records, joined by “and”; a condition that tells them apart may be missing. Equal values may be shown once. About 10 (0.005%) of roughly 220,000 compounds were called active. Cut-off read from the data, not from the text of the source: active = maximum fold increase above about 1.5; inconclusive = no clear call, values can overlap the other calls; inactive = below that; tested in PC3 cells. A selection follows.

Test: compounds boosting herpes simplex virus growth – fold increase, host cell viability (AID 1956)
Conditions: HSV replication augmentation in cells; fold increase: measured here: primary screen fold increase 10 uM, at 10 µM, stronger effect = higher value; maximum fold increase: at 0.098 µM, stronger effect = higher value; viability: measured here: host cell viability series, at 25 µM, stronger effect = lower value

Row | Structure (SMILES) | fold increase | outcome
1 | CC(=O)NC(=S)Nc1ccc(NC(=O)c2cccnc2)cc1 | 0.97 | inactive
2 | COc1ccc(/C=N/n2nnnc2N)cc1OC | 0.91 | inactive
3 | Cc1ccc(/C=N/NC(=S)NC2CCCCC2)o1 | 0.99 | inactive
4 | O=C(O)C1CCN(C(=O)c2cc(F)cc3c2OCOC3)CC1 | 1.05 | inactive
5 | C[C@H]1CC[C@]2(O[C@@H](CCO)C[C@@H](O)[C@@H]2O)O1 | 0.79 | inactive
6 | O=C(O)CCCCCCCCCC[n+]1ccccc1 | 0.88 | inactive
7 | COc1ccc2c(c1)CCNC2Cc1ccc(OC)c(O)c1 (stereo not given) | 0.84 | inactive
8 | O=C1c2ccccc2S(=O)(=O)c2cc(N3CCN(c4ccccn4)CC3)ccc21 | 0.92 | inactive
9 | CCOC(=O)c1ccc(NC(=O)c2c(N)n(C)c(=O)[nH]c2=O)cc1 | 0.86 | inactive
10 | COC(=O)c1cc(NC(=O)c2cc(C(C)(C)C)nn2Cc2cccc(C)c2)ccc1N1CCOCC1 | 0.93 | inactive
11 | COc1ccc(-c2csc(NC3OC(=O)c4ccccc43)n2)cc1 (stereo not given) | 0.65 | inactive
12 | O=C(O)Cc1csc(-c2cccc(Oc3ccccc3)c2)n1 | 1.01 and 0.89 | inactive
13 | Cc1ccc(CNC(=O)c2ccc3c(c2)S(=O)(=O)c2ccccc2C3=O)cc1 | 0.82 | inactive
14 | O=C(Cc1ccccc1)Nc1c(Cl)ccc2nsnc12 | 1.01 | inactive
15 | COc1ccc(Cl)cc1CSc1ncn[nH]1 | 0.97 | inactive
16 | Cc1c(NC(=O)C(=O)N/N=C/c2cccs2)c(=O)n(-c2ccccc2)n1C | 0.92 | inactive
17 | O=C(NC1CC1)C1=C[C@H](c2coc3ccccc3c2=O)C[C@H](OCCCCO)O1 | 0.73 | inactive
18 | CC(C)Cc1ccc(C(C)C(=N)N)cc1 (stereo not given) | 0.92 | inactive
19 | CC(C)(C)n1nc(Cc2cccc3ccccc23)c(C#N)c1N | 0.79 | inactive
20 | Oc1ccc(-c2nnc(Nc3ccccc3)c3ccccc23)cc1 | 0.8 | inactive
21 | CC1(C)CC(N2CCN(C(c3ccccc3)c3ccccc3)CC2)=CC(=[N+]2CCCCC2)C1 | 0.65 | inactive
22 | C#CCOCCOCCOCCNc1nc(N2CCN(C(=O)C([C@@H](C)CC)n3cc(C(N)COC(=O)C(F)(F)F)nn3)CC2)nc(N2CCN(C(=O)[C@H](Cc3ccc(O)cc3)n3cc(C(N)[C@H](C)CC)nn3)CC2)n1 (stereo not given in full) | 0.87 | inactive
23 | C#CCNC(=O)[C@H](Cc1ccc(C(=O)c2ccccc2)cc1)NC(=O)OC(C)(C)C | 0.7 | inactive
24 | COc1ccccc1-n1cn[nH]c1=S | 0.88 | inactive
25 | O=C(O)CCn1c(O)c(C=C2N=c3ccccc3=N2)sc1=S | 1.18 | inactive
